Results on 15 molecules are retold here after PubChem BioAssay (NCI).

Compounds without any hit were thinned out: in the full panel of roughly 83,000, 20% have a hit.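 Negative percent growth values reflect cell death: -40 means 40% of the cells present at the start died, and -100 means all died.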 Unmarked numbers belong to inactive results. Activity calls are given as the source filed them. The calls were made as follows: active = growth percent below 10; inactive = the rest.

Among the test systems are T-47D breast; BT-549 breast; MDA-MB-435 melanoma; SW-620 colon; MCF7 breast; HCT-116 colon; HCC-2998 colon; KM12 colon.
Common to all, as to test: NCI-60 one-dose screen, 48 h (100 = growth as untreated, 0 = no growth, -100 = all killed)
What all share (conditions): 10 µM unless noted

For the molecule `O=S(=O)(NCCNc1nccc(-c2c(-c3cccc(O)c3)nc3occn23)n1)c1ccccc1`, the growth in the assay with T-47D breast is 74%; in the assay with BT-549 breast, 96%; with MDA-MB-435 melanoma, 28.5%; with SW-620 colon it was 103%; in the assay on MCF7 breast, 49.4%; in the assay on HCT-116 colon, 53.8%. In addition, the results for the growth in the assay on HCC-2998 colon and in the assay on KM12 colon were 113% and 83.3%, respectively.

In the case of `Cc1cc2nc3c4cccc(O)c4n(CCN(C)C)c3nc2cc1C`, the growth in the assay on T-47D breast was 64.3%; in the assay with BT-549 breast, 77.4%; in the assay on MDA-MB-435 melanoma it was 45.4%; with SW-620 colon it was 20.6%; in the assay on MCF7 breast, 23.5%; in the assay on HCT-116 colon it was 22%. In addition, the growth in the assay with HCC-2998 colon was 24.5%; in the assay on KM12 colon, 37.7%.

Turning to `CCN1CCN(CCNc2nccc(-c3c(-c4cccc(OC)c4)nc4occn34)n2)S1(=O)=O`, the growth with T-47D breast was 76.3%; with BT-549 breast, 111%; in the assay with MDA-MB-435 melanoma, 52.2%; in the assay with SW-620 colon, 132%; in the assay with MCF7 breast, 86.1%; in the assay on HCT-116 colon, 99.8%. The growth is 130% in the assay on HCC-2998 colon and 100% in the assay on KM12 colon.

Turning to `O=Cc1ccc(-c2cn3ccnc3c(-c3ccc4ncn(Cc5ccccc5)c4c3)n2)cc1`, the growth in the assay with T-47D breast is 1.99% (active); with BT-549 breast, 66.2%; with MDA-MB-435 melanoma it was 87%; in the assay with SW-620 colon, 95.8%; in the assay with MCF7 breast, 52.2%; with HCT-116 colon, 7.44% (active). Besides, the growth is 105% in the assay with HCC-2998 colon and 96.3% in the assay on KM12 colon.

Consider `O=C(N/N=C/c1cc2ccccc2n2nnnc12)Nc1ccccc1`, for which the growth in the assay on T-47D breast is 108%; in the assay with BT-549 breast, 114%; with MDA-MB-435 melanoma, 102%; in the assay on SW-620 colon, 107%; in the assay on MCF7 breast, 92.3%; in the assay on HCT-116 colon it was 113%. Besides, the growth is 108% with HCC-2998 colon and 104% in the assay with KM12 colon.

Consider `Cn1cc(-c2csc(-c3c[nH]c4ccccc34)n2)c2ccnc(Cl)c21`, for which the growth in the assay with T-47D breast was 18.4%; with BT-549 breast, 93.8%; in the assay on MDA-MB-435 melanoma it was 75.7%; with SW-620 colon, 41.7%; in the assay on MCF7 breast, 30.3%; in the assay with HCT-116 colon, 59.4%. Moreover, the growth in the assay on HCC-2998 colon is 92.4%; in the assay with KM12 colon it was 58.9%.

Consider `COc1cc(/C=C\c2cc(/C=C\c3ccc(O)c(OC)c3)n(C(=O)COc3ccccc3)n2)ccc1O`, for which the growth in the assay on T-47D breast is 12.4%; with BT-549 breast it was -3.68% (active); in the assay with MDA-MB-435 melanoma, 8.84% (active); with SW-620 colon it was 7.35% (active); in the assay on MCF7 breast, 1.3% (active); in the assay with HCT-116 colon it was 3.68% (active). The results for the growth with HCC-2998 colon and in the assay on KM12 colon were 34.8% and 8.96% (active), respectively.

Turning to `CCOC(=O)CCN(CC(C)C)C(=S)Nc1ccccc1`, the growth was 105% with T-47D breast; 106% with BT-549 breast; 102% in the assay on MDA-MB-435 melanoma; 107% with SW-620 colon; 98.8% in the assay on MCF7 breast; 95.9% in the assay on HCT-116 colon. Moreover, the growth in the assay with HCC-2998 colon was 108%; with KM12 colon, 104%.

In the case of `O=S(=O)(NCCCNc1nccc(-c2c(-c3cccc(O)c3)nc3occn23)n1)c1ccc(Cl)cc1`, the growth with T-47D breast is 64.2%; in the assay on BT-549 breast, 102%; in the assay on MDA-MB-435 melanoma it was 33.8%; in the assay on SW-620 colon it was 109%; with MCF7 breast it was 82.6%; in the assay on HCT-116 colon, 61.9%. The growth in the assay on HCC-2998 colon was 120%; in the assay on KM12 colon it was 86.2%.

On to `COC(=O)c1ccc2c(c1)[n+](=O)c(C(C)=O)c(C(F)(F)F)n2[O-]`, for which the growth was -73.6% (active) in the assay with T-47D breast; -19.6% (active) in the assay with BT-549 breast; 0.455% (active) with MDA-MB-435 melanoma; 18.1% in the assay on SW-620 colon; -50.3% (active) in the assay on MCF7 breast; -98% (active) in the assay with HCT-116 colon. In addition, the growth with HCC-2998 colon was -86.9% (active); in the assay with KM12 colon, -93.5% (active).

In the case of `C#CCNC(=O)[C@]1(C)CC[C@]2(C)CC[C@@H]3C(=CC[C@H]4[C@@]3(C)CC[C@H]3C(C)(C)C(=O)CC[C@]43C)[C@@H]2C1`, the growth was 77.1% in the assay on T-47D breast; 101% in the assay with BT-549 breast; 97.3% in the assay with MDA-MB-435 melanoma; 105% with SW-620 colon; 83.3% in the assay on MCF7 breast; 81% in the assay on HCT-116 colon. The growth was 101% with HCC-2998 colon and 92.3% with KM12 colon.

`C=C(C)[C@@H]1CC[C@]2(C(=O)N3CCN(C)CC3)CC[C@]3(C)[C@H](CC[C@@H]4[C@@]5(C)C/C(=C/c6ccncc6)C(=O)C(C)(C)[C@@H]5CC[C@]43C)[C@@H]12`: the growth is 48.3% with T-47D breast; 66.3% in the assay on BT-549 breast; 56.4% in the assay with MDA-MB-435 melanoma; 39.6% in the assay with SW-620 colon; 19% in the assay with MCF7 breast; 17.6% in the assay on HCT-116 colon. Further, the growth was 62.5% in the assay on HCC-2998 colon and 51.3% in the assay on KM12 colon.

Consider `CCCCCC(=O)Oc1ccc(/C(=C(/C)Cc2ccc(OC)cc2)c2ccc(OCCCN(C)C)cc2)cc1`, for which the growth in the assay on T-47D breast is 51.2%; with BT-549 breast, 88.8%; in the assay on MDA-MB-435 melanoma, 53.2%; in the assay with SW-620 colon, 82.4%; with MCF7 breast, 20.1%; in the assay with HCT-116 colon, 56.5%. Further, the growth in the assay with HCC-2998 colon was 69.3%; with KM12 colon, 73.6%.

Take `NC(=O)Nc1ccc(-n2cnc3cc(-c4ccc(O)cc4)ccc32)cc1`: the growth with T-47D breast is 59.7%; in the assay with BT-549 breast, 88.2%; with MDA-MB-435 melanoma, 96.8%; with SW-620 colon, 114%; in the assay on MCF7 breast it was 93.7%; in the assay with HCT-116 colon, 91.8%. In addition, the growth in the assay on HCC-2998 colon is 110%; in the assay on KM12 colon, 21.8%.

`N#Cc1cccc(-c2ccc3c(c2)NC(=O)/C3=C\c2ccc[nH]2)c1`: the growth in the assay with T-47D breast is -28.7% (active); in the assay with BT-549 breast, 17.4%; in the assay with MDA-MB-435 melanoma, 43.9%; with SW-620 colon it was 51.6%; in the assay on MCF7 breast, 10.1%; in the assay with HCT-116 colon it was 73%. In addition, the results for the growth in the assay on HCC-2998 colon and in the assay on KM12 colon were 36% and 20.4%, respectively.
